Assay results as given in PubChem BioAssay (Tox21).
Inconclusive results are not listed. Calls of active or inactive are those of the source. Unless noted, calls come from the whole dose curve; as a rule, active = well fitted curve in the direction sought with a large enough effect in the repeat runs; inconclusive = weak or mixed curves; inactive = no such curve, though single readings can be large; an effect the other way counts as inactive or inconclusive.

Tests used:
[1] = qHTS assay to identify small molecule antagonists of the estrogen receptor beta (ER-beta) signaling pathway - cell viability counter screen (AID 1259382);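 note: HEK293T cells carrying ER-beta-UAS-bla reporter stimulated with estradiol; series mostly up to about 92 µM; nearly all actives have a fitted effect of over 55% in size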
How it was run: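 ER-beta-UAS-bla HEK293T cells (2,000/well, 2% charcoal-stripped FBS) were pre-incubated 6 hr at 37C, then given compound plus 1nM final 17-beta-estradiol for 16 hr. Viability was read in the same wells by CellTiter-Glo luminescence after 30 min at room temperature.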

[2] = molecular target: Estrogen receptor (Homo sapiens) (UniProt P03372); assay: qHTS assay to identify small molecule agonists of the estrogen receptor alpha (ER-alpha) signaling pathway in the presence of an antagonist (AID 1259383; calls by dose curve; note: top concentration of the series differs between compounds; nearly all actives have a fitted effect of over 15% in size)
How it was run: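 VM7Luc4E2 cells (endogenous full-length ER-alpha, 4×ERE-luciferase) were precultured 5 days in phenol red-free medium with 10% charcoal-stripped FBS, given 10.0nM ICI-182,780 (final), then treated with compounds at 15 concentrations for 22hr at 37C; luminescence read with ONE-Glo.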

[3] = qHTS assay to identify small molecule agonists or antagonists of the thyroid stimulating hormone receptor (TSHR) signaling pathway - wild type cell line counter screen (AID 1259384; calls by dose curve)
How it was run: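 Wild-type HEK293 cells were plated 18 h at 37 C/5% CO2, pin-dosed with compound plus Ro20-1724 medium, held 30 min at room temperature, then given cAMP-d2 and anti-cAMP-cryptate; fluorescence was read after 1 h. Fifteen concentrations, triplicate.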

[4] = molecular target: Thyrotropin receptor (Homo sapiens) (UniProt P16473); assay: qHTS assay to identify small molecule antagonists of the thyroid stimulating hormone receptor (TSHR) signaling pathway (AID 1259385; calls by dose curve; note: nearly all actives have a fitted effect of over 20% in size)
How it was run: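 TSHR-HEK293 cells were plated and held 18 h at 37C/5% CO2, then given compound plus Ro20-1724 and stimulated with TSH at 1.5 ng/mL final. After 30 min at room temperature, cAMP was detected with cAMP-d2/anti-cAMP-cryptate (1 h) by fluorescence.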

[5] = qHTS assay to identify small molecule agonists of the estrogen receptor alpha (ER-alpha) signaling pathway in the presence of an antagonist - cell viability counter screen (AID 1259386);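 note: series mostly up to about 92 µM; cells exposed to compounds for 22 h at 37 °C before the viability read; nearly all actives have a fitted effect of over 30% in size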
How it was run: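 VM7Luc4E2 cells (endogenous full-length ER-alpha, 4×ERE-luciferase) were held 5 days in phenol red-free medium with 10% charcoal-stripped FBS, plated, then given 10.0nM ICI-182,780 and compounds at 15 concentrations for 22hr at 37C; viability read by CellTiter-Fluor fluorescence.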

[6] = molecular target: Progesterone receptor (Homo sapiens) (UniProt P06401); assay: qHTS assay to identify small molecule agonists of the progesterone receptor (PR) signaling pathway (AID 1346784; calls by dose curve; note: nearly all actives have a fitted effect of over 30% in size; note: potency is the fitted concentration of half-maximal effect)
How it was run: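 The screen uses PR-UAS-bla HEK 293T cells in charcoal-stripped serum (2%). Compounds are applied for 16 hr at 37C after a 6 hr pre-incubation, and reporter activity is detected with a FRET beta-lactamase substrate after 2 hr at room temperature.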

[7] = molecular target: Progesterone receptor (Homo sapiens) (UniProt P06401); assay: qHTS assay to identify small molecule antagonists of the progesterone receptor (PR) signaling pathway (AID 1346795; active = well fitted inhibition curve with a large enough effect in the signal ratio in the repeat runs, not every such curve was filed as active; the % refers to the signal ratio)
How it was run: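 After 6 hr plating at 37C in 2% stripped-serum medium, PR-UAS-bla HEK293T cells got compounds, then 1 nM R5020. Sixteen hours later, LiveBLAzer substrate was applied for 2 hr at room temperature and fluorescence was recorded.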

[8] = qHTS assay to identify small molecule antagonists of the progesterone receptor (PR) signaling pathway - cell viability counter screen (AID 1346798); note: series mostly up to about 92 µM; nearly all actives have a fitted effect of over 50% in size
How it was run: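 Viability was determined by ATP-based luminescence (CellTiter-Glo) in PR-UAS-bla HEK293T cells cultured in 2% charcoal-stripped serum and incubated 16 hr with compounds under R5020 stimulation.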

[9] = qHTS assay to identify small molecule antagonists of the TGF-beta/Smad signaling pathway - cell viability counter screen (AID 1346824); note: nearly all actives have a fitted effect of over 50% in size
How it was run: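 SBE-bla HEK 293T cells were plated overnight at 37 C, then given compounds in DMSO plus TGF-beta1 (added as 0.25 ng/mL solution) for 5 hr. After the bla read, CellTiter-Glo was added to the same wells and luminescence read after 30 min at room temperature.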

[10] = qHTS assay to identify small molecule agonists of the TGF-beta/Smad signaling pathway - cell viability counter screen (AID 1346829); note: top concentration of the series differs between compounds; nearly all actives have a fitted effect of over 45% in size
How it was run: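 Here the cytotoxicity of library compounds is measured in SBE-bla HEK 293T cells treated for 5 hr, using CellTiter-Glo added to wells already read for the beta-lactamase reporter.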

[11] = qHTS assay to identify small molecule agonists of the TGF-beta/Smad signaling pathway (AID 1346859; active = well fitted activation curve with a large enough effect in the signal ratio in the repeat runs, not every such curve was filed as active; the % refers to the signal ratio; note: series mostly up to about 77 µM)
How it was run: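 Dual-wavelength fluorescence (460/530 nm emission) quantified beta-lactamase expression under the Smad binding element in HEK 293T cells following 5 hr compound treatment at 37 C.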

[12] = molecular target: Thyrotropin-releasing hormone receptor (Homo sapiens) (UniProt P34981); assay: qHTS assay to identify small molecule antagonists of the thyrotropin-releasing hormone receptor (TRHR) signaling pathway (AID 1346877; active = well fitted inhibition curve with a large enough effect in the repeat runs, not every such curve was filed as active; note: series mostly up to about 51 µM)
How it was run: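 TRHR-expressing HEK293 cells were seeded, cultured 18 h at 37 °C, then loaded with calcium dye for 2 h. Compounds were pre-incubated 5 min at room temperature before 1 nM TRH (final) was added, and kinetic fluorescence was recorded for 3 min.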

[13] = molecular target: Thyrotropin-releasing hormone receptor (Homo sapiens) (UniProt P34981); assay: qHTS assay to identify small molecule agonists of the thyrotropin-releasing hormone receptor (TRHR) signaling pathway (AID 1346891; calls by dose curve; note: series mostly up to about 58 µM)
How it was run: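 Kinetic fluorescence (3 min, 1 s intervals) reported intracellular calcium after compound transfer onto TRHR-Hek293 cells pre-loaded with dye for 2 h at 37 °C.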

[14] = Human pregnane X receptor (PXR) small molecule agonists, qHTS cell viability counter screen (AID 1346977); note: nearly all actives have a fitted effect of over 50% in size
How it was run: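 HepG2 cells stably carrying the PXR-Luc reporter are cultured with 5% charcoal-stripped FBS and treated with compounds for 24hr. CellTiter-Fluor is added at 23hr and fluorescence is read after 1hr.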

[15] = Caspase-3/7 induction in HepG2 cells by small molecules, qHTS assay (AID 1346978); note: nearly all actives have a fitted effect of over 15% in size
How it was run: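 Wild-type HepG2 cells (2,000/well) were settled 5 h at 37 C, 5% CO2, then exposed to compounds in DMSO for 17 h. Caspase-3/7 activity was read by luminescence 30 min after adding Caspase-Glo 3/7 reagent at room temperature.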

[16] = Caspase-3/7 induction in CHO-K1 cells by small molecules, qHTS cell viability counter screen (AID 1346979); note: nearly all actives have a fitted effect of over 35% in size
How it was run: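 Seeding: 1,500 CHO-K1 cells/well. Rest: 5hr, 37C. Treatment: compounds in DMSO, 16hr. Read: CellTiter-Fluor, 1hr, fluorescence.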

[17] = Caspase-3/7 induction in CHO-K1 cells by small molecules, qHTS assay (AID 1346980); note: nearly all actives have a fitted effect of over 15% in size
How it was run: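 Wild-type cells were seeded at 1,500 per well and settled 5 hr at 37 C, 5% CO2, then exposed to DMSO-dissolved compounds for 17 hr. Caspase-Glo 3/7 reagent was added, and luminescence was read after 30min at room temperature.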

[18] = Caspase-3/7 induction in HepG2 cells by small molecules, qHTS cell viability counter screen (AID 1346981); note: series mostly up to about 92 µM; nearly all actives have a fitted effect of over 30% in size
How it was run: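 Wild-type HepG2 cells (2,000/well) were allowed to settle for 5 hr at 37 C, 5% CO2, then dosed with compounds in DMSO by pin transfer. After 16 hr at 37 C, CellTiter-Fluor was added and fluorescence read 1 hr later.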

[19] = qHTS assay to identify small molecule agonists of the progesterone receptor (PR) signaling pathway - cell viability counter screen (AID 1346799; calls by dose curve; note: nearly all actives have a fitted effect of over 45% in size)
How it was run: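 Viability was scored by ATP luminescence (CellTiter-Glo, 30 min, room temperature) in the same wells used for the reporter readout, after 16 hr compound exposure of PR-UAS-bla HEK293T cells.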

[20] = molecular target: Androgen receptor (Homo sapiens) (UniProt P10275); assay: qHTS assay to identify small molecule agonists of the androgen receptor (AR) signaling pathway in the presence of an antagonist (AID 1259381; calls by dose curve; note: nearly all actives have a fitted effect of over 15% in size)
How it was run: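 MDA-kb2 human breast carcinoma cells carrying an MMTV-luciferase reporter (AR- and GR-responsive) were treated with compounds at 15 concentrations plus 3.0uM final nilutamide for 16hr at 37C without CO2; luminescence was read after ONE-Glo addition.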
% is set by controls: 0 for no effect and ±100 for the full control effect.

Thyrotropin-releasing hormone receptor (Homo sapiens), sequence (P34981 whole entry, looked up): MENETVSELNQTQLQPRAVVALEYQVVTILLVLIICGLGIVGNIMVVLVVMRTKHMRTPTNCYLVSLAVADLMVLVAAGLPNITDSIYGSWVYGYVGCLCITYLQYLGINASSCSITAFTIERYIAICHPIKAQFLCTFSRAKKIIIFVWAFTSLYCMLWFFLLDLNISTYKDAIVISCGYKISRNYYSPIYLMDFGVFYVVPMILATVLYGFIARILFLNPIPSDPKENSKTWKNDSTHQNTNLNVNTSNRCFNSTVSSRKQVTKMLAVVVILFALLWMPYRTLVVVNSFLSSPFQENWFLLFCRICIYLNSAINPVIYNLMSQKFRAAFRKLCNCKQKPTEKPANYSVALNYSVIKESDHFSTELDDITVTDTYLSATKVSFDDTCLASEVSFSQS
Estrogen receptor (Homo sapiens), sequence (P03372 whole entry, looked up): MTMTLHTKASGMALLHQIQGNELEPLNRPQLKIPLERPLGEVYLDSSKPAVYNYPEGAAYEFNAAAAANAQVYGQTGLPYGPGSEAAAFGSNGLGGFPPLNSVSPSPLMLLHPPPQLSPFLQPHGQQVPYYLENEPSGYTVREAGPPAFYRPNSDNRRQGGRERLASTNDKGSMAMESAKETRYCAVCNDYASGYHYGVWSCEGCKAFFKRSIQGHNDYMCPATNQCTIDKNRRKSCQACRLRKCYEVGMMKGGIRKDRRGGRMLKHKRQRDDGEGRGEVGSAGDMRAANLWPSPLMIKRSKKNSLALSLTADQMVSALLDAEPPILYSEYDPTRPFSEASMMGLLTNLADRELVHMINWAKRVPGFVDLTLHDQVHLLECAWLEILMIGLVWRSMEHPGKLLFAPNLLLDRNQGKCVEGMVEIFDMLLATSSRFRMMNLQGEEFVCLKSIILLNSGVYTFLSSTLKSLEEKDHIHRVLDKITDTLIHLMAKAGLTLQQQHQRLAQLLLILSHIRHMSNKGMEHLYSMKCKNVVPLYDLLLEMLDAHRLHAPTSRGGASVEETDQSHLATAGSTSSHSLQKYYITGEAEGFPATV
Progesterone receptor (Homo sapiens), sequence (P06401 whole entry, looked up): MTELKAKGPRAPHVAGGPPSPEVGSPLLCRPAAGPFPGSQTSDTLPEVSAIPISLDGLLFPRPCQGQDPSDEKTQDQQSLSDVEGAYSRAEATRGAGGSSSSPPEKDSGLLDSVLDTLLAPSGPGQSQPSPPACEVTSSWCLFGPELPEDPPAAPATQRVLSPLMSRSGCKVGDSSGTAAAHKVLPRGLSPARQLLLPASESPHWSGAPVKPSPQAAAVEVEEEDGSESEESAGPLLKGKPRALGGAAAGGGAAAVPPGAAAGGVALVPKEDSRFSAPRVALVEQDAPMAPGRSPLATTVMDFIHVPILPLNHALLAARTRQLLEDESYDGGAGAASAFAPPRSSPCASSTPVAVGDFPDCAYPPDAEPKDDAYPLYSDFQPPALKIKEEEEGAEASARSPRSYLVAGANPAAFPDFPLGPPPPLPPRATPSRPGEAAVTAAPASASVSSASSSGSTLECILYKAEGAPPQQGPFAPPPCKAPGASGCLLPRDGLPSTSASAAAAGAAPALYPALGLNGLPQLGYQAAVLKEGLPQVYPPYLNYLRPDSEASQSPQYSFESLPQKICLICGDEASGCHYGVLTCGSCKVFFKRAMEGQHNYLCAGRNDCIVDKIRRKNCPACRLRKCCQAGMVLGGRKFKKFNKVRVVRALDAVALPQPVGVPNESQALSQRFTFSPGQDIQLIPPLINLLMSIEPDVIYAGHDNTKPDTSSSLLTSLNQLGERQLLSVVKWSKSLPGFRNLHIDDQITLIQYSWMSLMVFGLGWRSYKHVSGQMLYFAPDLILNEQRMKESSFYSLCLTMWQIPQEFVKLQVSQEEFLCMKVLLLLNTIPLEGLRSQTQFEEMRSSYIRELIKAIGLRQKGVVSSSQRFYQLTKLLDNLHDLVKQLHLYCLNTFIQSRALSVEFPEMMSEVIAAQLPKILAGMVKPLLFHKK
Thyrotropin receptor (Homo sapiens), sequence (P16473 whole entry, looked up): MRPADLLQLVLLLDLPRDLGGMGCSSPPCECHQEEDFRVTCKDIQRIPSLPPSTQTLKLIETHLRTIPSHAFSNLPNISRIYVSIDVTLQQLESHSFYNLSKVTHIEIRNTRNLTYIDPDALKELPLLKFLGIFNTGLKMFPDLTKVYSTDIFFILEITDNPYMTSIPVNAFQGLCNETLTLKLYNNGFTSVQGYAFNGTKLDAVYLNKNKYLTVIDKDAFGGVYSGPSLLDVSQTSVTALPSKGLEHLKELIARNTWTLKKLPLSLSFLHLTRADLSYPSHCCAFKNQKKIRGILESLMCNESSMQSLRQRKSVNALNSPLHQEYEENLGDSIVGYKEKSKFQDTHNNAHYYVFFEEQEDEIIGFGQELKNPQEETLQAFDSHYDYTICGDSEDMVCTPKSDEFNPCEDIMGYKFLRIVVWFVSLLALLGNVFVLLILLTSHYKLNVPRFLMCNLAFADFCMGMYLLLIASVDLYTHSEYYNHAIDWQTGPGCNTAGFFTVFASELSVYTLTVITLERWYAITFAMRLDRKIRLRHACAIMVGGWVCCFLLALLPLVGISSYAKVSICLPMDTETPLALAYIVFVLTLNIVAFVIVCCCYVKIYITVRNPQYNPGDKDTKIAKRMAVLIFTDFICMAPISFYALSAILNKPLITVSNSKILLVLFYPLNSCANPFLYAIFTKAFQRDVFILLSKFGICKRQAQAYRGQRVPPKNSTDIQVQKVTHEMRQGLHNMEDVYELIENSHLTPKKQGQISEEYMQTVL
Androgen receptor (Homo sapiens), sequence (P10275 whole entry, looked up): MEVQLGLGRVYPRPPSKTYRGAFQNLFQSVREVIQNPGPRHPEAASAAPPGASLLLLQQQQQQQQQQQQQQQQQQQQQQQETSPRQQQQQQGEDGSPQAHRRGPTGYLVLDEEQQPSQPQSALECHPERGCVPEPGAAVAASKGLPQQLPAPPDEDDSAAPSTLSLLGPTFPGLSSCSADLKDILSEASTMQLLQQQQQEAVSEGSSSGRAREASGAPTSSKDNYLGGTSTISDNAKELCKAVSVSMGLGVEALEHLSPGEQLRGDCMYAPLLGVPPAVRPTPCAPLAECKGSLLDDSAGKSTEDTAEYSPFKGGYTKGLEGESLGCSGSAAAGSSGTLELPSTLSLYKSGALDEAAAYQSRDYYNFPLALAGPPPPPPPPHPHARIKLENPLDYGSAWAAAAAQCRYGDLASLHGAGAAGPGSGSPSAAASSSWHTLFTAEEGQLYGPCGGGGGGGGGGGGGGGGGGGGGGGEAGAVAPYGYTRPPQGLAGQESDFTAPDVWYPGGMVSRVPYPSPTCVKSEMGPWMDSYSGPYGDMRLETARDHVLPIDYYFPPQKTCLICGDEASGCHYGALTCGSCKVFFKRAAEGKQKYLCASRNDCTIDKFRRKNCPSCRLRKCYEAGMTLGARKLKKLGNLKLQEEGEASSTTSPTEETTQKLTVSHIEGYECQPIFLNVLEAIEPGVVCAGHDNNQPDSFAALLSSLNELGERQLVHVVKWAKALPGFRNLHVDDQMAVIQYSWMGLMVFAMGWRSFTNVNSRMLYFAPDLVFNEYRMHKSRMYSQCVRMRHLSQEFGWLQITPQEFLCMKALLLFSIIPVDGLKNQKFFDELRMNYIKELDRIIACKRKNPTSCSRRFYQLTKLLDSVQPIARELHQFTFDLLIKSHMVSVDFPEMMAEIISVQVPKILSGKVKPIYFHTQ

CCOC(=O)CCCCCCCCC(=O)OCC
inactive: outcome [1] | outcome [2] | outcome [3] | outcome [4] | Potency [5] | Potency [6] | Potency [7] | Potency [8] | outcome [9] | outcome [10] | outcome [11] | outcome [12] | outcome [13] | Potency [14] | outcome [15] | Potency [16] | outcome [17]

NS(=O)(=O)c1ccc(Cl)c(S(N)(=O)=O)c1
inactive: outcome [1] | outcome [2] | outcome [3] | outcome [4] | Potency [5] | Potency [6] | Potency [7] | Potency [8] | outcome [9] | outcome [10] | outcome [11] | outcome [13] | Potency [14] | outcome [15] | Potency [16] | outcome [17] | Potency [18]

O=c1[nH]c(=O)c2[nH]c(=O)[nH]c2[nH]1
inactive: activity change, negative = cytotoxicity [1] 3.94% [at 8.39 µM] | activation [2] 0.0928% [at 8.39 µM] | cAMP activity change [3] -3.72% [at 8.39 µM] | activity change, negative = inhibition [4] 0.717% [at 8.39 µM] | activity change, negative = cytotoxicity [5] 1.17% [at 8.39 µM] | activation [6] -0.558% [at 8.39 µM] | activity change, negative = inhibition [7] 0.247% [at 8.39 µM] | activity change, negative = cytotoxicity [8] -11.7% [at 8.39 µM] | viability change, negative = cytotoxic [9] 2.42% [at 6.97 µM] | activity change, negative = cytotoxicity [10] -0.0048% [at 6.97 µM] | activation [11] -2.44% [at 6.97 µM] | activity, negative = inhibition [12] 0.0155% [at 4.65 µM] | activation [13] 0.501% [at 5.23 µM] | activity change, negative = cytotoxicity [14] -1.5% [at 8.39 µM] | caspase activation [15] -0.796% [at 8.39 µM] | activity change, negative = cytotoxicity [16] 4.37% [at 8.39 µM] | caspase-3/7 activation [17] -0.0479% [at 8.39 µM] | activity change, negative = cytotoxicity [18] 2.67% [at 8.39 µM]

CC(C)(c1ccc(Oc2ccc3c(c2)C(=O)OC3=O)cc1)c1ccc(Oc2ccc3c(c2)C(=O)OC3=O)cc1
inactive: outcome [1] | outcome [2] | outcome [3] | outcome [4] | Potency [5] | Potency [6] | Potency [7] | Potency [8] | Potency [19] | outcome [9] | outcome [10] | outcome [11] | Potency [14] | outcome [15] | outcome [17] | Potency [18]

Cn1c(=O)c2c(ncn2CC2OCCO2)n(C)c1=O
inactive: outcome [20] | Potency [5] | Potency [6] | Potency [7] | Potency [8] | outcome [9] | outcome [10] | outcome [11] | outcome [12] | outcome [13] | Potency [14] | outcome [15] | Potency [16] | outcome [17] | Potency [18]

OCCCCCCCl
inactive: outcome [1] | outcome [2] | outcome [3] | outcome [4] | Potency [5] | Potency [6] | Potency [7] | Potency [8] | Potency [19] | outcome [9] | outcome [10] | outcome [11] | outcome [12] | outcome [13] | Potency [14] | outcome [15] | Potency [16] | outcome [17] | Potency [18]

O=C1OC(=O)c2ccccc21
active: Potency [6] 60.8 µM
inactive: outcome [1] | outcome [2] | outcome [3] | outcome [4] | Potency [5] | Potency [7] | Potency [8] | outcome [9] | outcome [10] | outcome [11] | outcome [12] | outcome [13] | Potency [14] | outcome [15] | Potency [16] | outcome [17] | Potency [18]
